Most compounds without a hit are left out; they make up all but 19% or so of the library.
TDP1 block: TDP1 (human) enzyme inhibition | Q9NUW8 | recombinant TDP1, AlphaScreen DNA substrate cleavage | Potency, µM (top dose mostly 130 µM), usual class: inhibitors | hit rate 0.28% among 350,000; further: nearly all actives have a fitted effect of over 40% in size
Target sequence (Q9NUW8 whole entry, looked up): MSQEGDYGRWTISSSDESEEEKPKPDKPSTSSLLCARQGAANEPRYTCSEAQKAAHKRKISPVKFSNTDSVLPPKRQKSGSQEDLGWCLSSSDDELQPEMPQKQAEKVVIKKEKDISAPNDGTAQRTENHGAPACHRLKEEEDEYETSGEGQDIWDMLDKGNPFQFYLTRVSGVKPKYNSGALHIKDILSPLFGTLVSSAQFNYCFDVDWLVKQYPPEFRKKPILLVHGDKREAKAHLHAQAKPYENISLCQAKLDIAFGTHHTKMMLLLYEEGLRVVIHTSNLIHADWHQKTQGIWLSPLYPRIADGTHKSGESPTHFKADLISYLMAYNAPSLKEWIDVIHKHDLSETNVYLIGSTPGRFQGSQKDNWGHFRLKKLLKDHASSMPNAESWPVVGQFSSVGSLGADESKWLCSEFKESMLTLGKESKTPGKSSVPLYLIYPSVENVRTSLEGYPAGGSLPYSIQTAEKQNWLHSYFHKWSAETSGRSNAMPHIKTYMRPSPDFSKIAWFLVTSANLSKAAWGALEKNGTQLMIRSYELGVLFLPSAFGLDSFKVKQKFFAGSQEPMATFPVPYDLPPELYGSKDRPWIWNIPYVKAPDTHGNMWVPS
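Tdp1 1 nM final; 15 min RT w/ cpd; substrate 15 nM, 5 min; beads 10 ug/ml, 10 min; AlphaScreen read. Neg ctrl: no enzyme.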
DT40 TDP1 CPT: growth inhibition of DT40 Tdp1-/-;hTDP1 cells with camptothecin (screen for TDP1 inhibitors); Potency, µM (doses to about 46.2 µM), usual class: inhibitors; chicken DT40 Tdp1-/-;hTDP1 cells + 20 nM CPT, ATP luminescence, 48 h; hit rate 12% among 420,000; further: nearly all actives have a fitted effect of over 55% in size
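Cell growth measured by CellTiter-Glo luminescence after a minimum 48 h, 37 C compound exposure with 20 nM CPT in Tdp1-knockout DT40 cells stably expressing hTDP1, seeded 400/well; qHTS titration format.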
TGFb inhibitor: blocks TGF-b signaling | HepG2 CAGA-GFP TGF-b/SMAD3 reporter, GFP fluorescence, 18 h; TGF-beta stimulated, 500 pg/mL final | Potency, µM (series often up to 46.1 µM), most hits filed as inhibitors | hit rate 1.2% among 410,000; further: nearly all actives have a fitted effect of over 65% in size
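HEPG2 CAGA-GFP cells (1000/well, DMEM with 1% FBS) were pre-incubated 2 h at 37 degrees C, given compound by pin tool, then stimulated with TGF-beta at 500 pg/mL final for 18 h before per-cell GFP fluorescence imaging.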
HepG2 viability: counter-screen for TGF-b inhibitors: cytotoxicity in HepG2 cells | HepG2 CAGA-GFP viability, ATP luminescence, 18 h | Potency, µM (doses to about 46.1 µM), most hits filed as cytotoxic | hit rate 0.76% among 410,000
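CellTiter-Glo luminescence gave cytotoxicity after 18 hours at 37 degrees C. The cells were HepG2 CAGA-GFP in 1% FBS DMEM, stimulated with 500 pg/mL TGF-beta after compound addition. %Activity was normalised to no-cell wells (complete cell-killing) and DMSO (no toxicity), and curves were fitted and classified.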
DT40 TDP1 no CPT: qHTS for Inhibitors of human tyrosyl-DNA phosphodiesterase 1 (TDP1): qHTS in cells in absence of CPT; DT40 Tdp1-/- hTDP1 cells, no CPT, ATP luminescence, 48 h; Potency, µM (top dose mostly 46.2 µM), most hits filed as inhibitors; hit rate 15% among 420,000; AID 686978, 2013; further: nearly all actives have a fitted effect of over 55% in size
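Stably hTDP1-transfected Tdp1-null chicken DT40 cells were treated with library compounds minus camptothecin and grown for at least 48 hr at 37 °C, after which cellular ATP was quantified by luminescence.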
IL-1B inflam inh: inflammasome signaling inhibition, IL-1 beta readout. THP-1 LPS/ATP IL-1B secretion, AlphaLISA, 16 h; stronger effect = lower value. activity change, % at 57.5 µM. hit rate 4.7% among 360,000; in the data active means activity change below about -50%; inconclusive means mostly about -30% to -49%
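THP-1 cells pretreated 1 hr with compounds (up to 57.5 uM final), then stimulated with LPS (250 ng/mL final) plus ATP (1.25 mM final); secreted IL-1B measured by AlphaLISA after 16 hr, decreased signal indicating inhibition.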
Hits are given with their value; ! = not confirmed by another sample; [ ] = remark or other dose. Unless noted, the call rests on the fitted dose curve; in most records, active means well fitted curve in the direction sought with a large enough effect; inconclusive means small, poorly fitted or top-dose-only effect, or another doubt; inactive means no such curve, though single readings can be large; an effect the other way counts as inactive or inconclusive.

What do the screens show for `CCOC(=O)NNC(=S)Nc1c(C)n(C)n(-c2ccccc2)c1=O`?
TDP1 block: inactive; DT40 TDP1 CPT: inactive; TGFb inhibitor: inactive; HepG2 viability: inactive; DT40 TDP1 no CPT: inactive; IL-1B inflam inh: inactive

Results for COc1ccc(C=C(C(C)=O)C(C)=O)cc1OC ?
DT40 TDP1 CPT: inconclusive; TGFb inhibitor: inactive; HepG2 viability: inactive; DT40 TDP1 no CPT: inconclusive; IL-1B inflam inh: inactive

How did CCc1ccc2[nH]c(=O)c(CN(Cc3ccc(OC)cc3)Cc3nnnn3CCOC)cc2c1 do in these assays?
TDP1 block: inactive; DT40 TDP1 CPT: 18µM; TGFb inhibitor: inactive; HepG2 viability: inactive; DT40 TDP1 no CPT: inconclusive; IL-1B inflam inh: inconclusive

How did CC(=O)c1ccc(NS(=O)(=O)c2cc3c(cc2C)N(C)CCO3)cc1 do in these assays?
TDP1 block: inactive; DT40 TDP1 CPT: 10.3µM; TGFb inhibitor: inactive; HepG2 viability: inactive; DT40 TDP1 no CPT: inconclusive; IL-1B inflam inh: inactive

Results for CCOCc1ccccc1Nc1ncnc2onc(-c3ccc(Cl)cc3)c12 ?
TDP1 block: inactive; DT40 TDP1 CPT: inactive; TGFb inhibitor: inconclusive; HepG2 viability: inactive; DT40 TDP1 no CPT: inconclusive

What do the screens show for `Cc1cc(Cl)ccc1NC(=S)NCC(C)C`?
TDP1 block: inactive; DT40 TDP1 CPT: inconclusive; TGFb inhibitor: inconclusive; HepG2 viability: inactive; DT40 TDP1 no CPT: 29µM; IL-1B inflam inh: inactive

What do the screens show for `O=C(c1ccccc1)N1CCC(c2nc(-c3ccc(S(=O)(=O)NCC4CCCO4)cc3)no2)CC1` (stereo not given)?
TDP1 block: inactive; DT40 TDP1 CPT: 10µM; TGFb inhibitor: inactive; HepG2 viability: inactive; DT40 TDP1 no CPT: 10µM; IL-1B inflam inh: -72

How did O=C(CCc1nnc(C2(c3ccc(Cl)cc3)CCC2)o1)N1CCCC1 do in these assays?
TDP1 block: inactive; DT40 TDP1 CPT: inactive; TGFb inhibitor: inactive; HepG2 viability: inactive; DT40 TDP1 no CPT: inactive; IL-1B inflam inh: inactive

Results for CN(C(=O)Cc1c[nH]c2ccccc12)C(C(=O)Nc1ccc2c(c1)OCO2)c1ccccc1 (stereo not given) ?
TDP1 block: inactive; DT40 TDP1 CPT: inactive; TGFb inhibitor: inconclusive; HepG2 viability: inactive; DT40 TDP1 no CPT: inconclusive; IL-1B inflam inh: -67

How did Clc1ccc(Nc2c(-c3ccccc3Cl)nc3ccc(Cl)cn23)cc1 do in these assays?
TDP1 block: inactive; DT40 TDP1 CPT: inconclusive; TGFb inhibitor: inactive; HepG2 viability: inactive; DT40 TDP1 no CPT: 26µM

What do the screens show for `CC1(C)OC(=O)C(=CNc2cccc(O)c2)C(=O)O1`?
TDP1 block: inactive; DT40 TDP1 CPT: inactive; TGFb inhibitor: inactive; HepG2 viability: inactive; DT40 TDP1 no CPT: inactive; IL-1B inflam inh: inactive

How did CCOC(=O)N1CCN(c2nc3ccccn3c(=O)c2C=O)CC1 do in these assays?
DT40 TDP1 CPT: 15µM; TGFb inhibitor: inactive; HepG2 viability: inactive; DT40 TDP1 no CPT: inconclusive; IL-1B inflam inh: inactive

Results for C=CC[C@@H](CC(=O)N[C@@H](CO)Cc1ccccc1)C(=O)N[C@H](COC(=O)[C@@H](CC=C)CC(=O)OC(C)(C)C)Cc1c[nH]c2ccccc12 ?
TDP1 block: inactive; DT40 TDP1 CPT: 16.4µM; TGFb inhibitor: inconclusive; HepG2 viability: inactive; DT40 TDP1 no CPT: 3.66µM; IL-1B inflam inh: inconclusive

How did COC(=O)C/C=C\[C@@H](C)[C@@H](/C=N\O[C@@H](C)c1cn([C@H]2COC[C@H]2O)nn1)OC do in these assays?
TDP1 block: inactive[21 µM]

What do the screens show for `Cc1ccc(C)c(NC(=O)CCc2c(C)nn(-c3ccc(N4CCCC4)nn3)c2C)c1`?
TDP1 block: inactive; DT40 TDP1 CPT: inconclusive; TGFb inhibitor: inactive; HepG2 viability: inactive; DT40 TDP1 no CPT: inconclusive

How did O=C(O)c1ccccc1NC(=O)N1CCOCC1 do in these assays?
TDP1 block: inactive; DT40 TDP1 CPT: inactive; TGFb inhibitor: inactive; HepG2 viability: inactive; DT40 TDP1 no CPT: inactive; IL-1B inflam inh: inactive

How did CCCOc1ccc(N/C=C/C(=O)c2cc(OC)c(OC)c(OC)c2)cc1 do in these assays?
DT40 TDP1 CPT: inconclusive; TGFb inhibitor: inactive; HepG2 viability: inactive; DT40 TDP1 no CPT: 23µM; IL-1B inflam inh: inactive

What do the screens show for `Cc1cc(N2CCOCC2)nc2ccc(NC(=O)CCC(=O)N3CCN(c4ccccc4F)CC3)cc12`?
TDP1 block: inactive; DT40 TDP1 CPT: inconclusive; TGFb inhibitor: inactive; HepG2 viability: inactive; DT40 TDP1 no CPT: 14.6µM; IL-1B inflam inh: inactive

How did COc1ccc(-c2cn(Cc3cccc(OC)c3)nn2)cc1 do in these assays?
DT40 TDP1 CPT: 13µM!; TGFb inhibitor: inactive; HepG2 viability: inactive; DT40 TDP1 no CPT: 11µM!; IL-1B inflam inh: inactive

Results for CC(=O)N[C@H]1CSSC[C@@H](C(=O)N2CCC[C@H]2C(=O)N2CCC[C@H]2C(=O)N[C@@H](CCCCN)C(=O)N[C@@H](CC(=O)O)C(N)=O)NC(=O)CNC(=O)[C@H](Cc2c[nH]c3ccccc23)NC(=O)[C@H](CCCNC(=N)N)NC(=O)[C@@H](Cc2ccc(Cl)c(Cl)c2)NC(=O)[C@H](Cc2cnc[nH]2)NC(=O)[C@H](CCC(=O)O)NC1=O ?
TDP1 block: inactive

Results for C=CCN1CCCC1CNC(=O)c1cc(S(N)(=O)=O)cc(OC)c1OC (stereo not given) ?
TDP1 block: inactive; DT40 TDP1 CPT: inactive; DT40 TDP1 no CPT: inactive

What do the screens show for `Cc1c(O)ccc(NC(=O)/C=C/c2ccccc2)c1C`?
TDP1 block: inactive; DT40 TDP1 CPT: 18µM; TGFb inhibitor: inactive; HepG2 viability: inactive; DT40 TDP1 no CPT: 15µM; IL-1B inflam inh: inactive

What do the screens show for `O=[N+]([O-])c1cc(-c2csc(NC(CO)c3nc4ccccc4n3CCOCCO)n2)ccc1Cl` (stereo not given)?
DT40 TDP1 CPT: inconclusive; TGFb inhibitor: inconclusive; HepG2 viability: inactive; DT40 TDP1 no CPT: 18µM; IL-1B inflam inh: inactive

What do the screens show for `O=C(COC(=O)c1ccc(O)cc1)Nc1ccc2c(c1)OCCO2`?
TDP1 block: inactive; DT40 TDP1 CPT: 10µM; TGFb inhibitor: inactive; HepG2 viability: inactive; DT40 TDP1 no CPT: 3.3µM; IL-1B inflam inh: inactive

Results for CCC(=O)N1c2ccccc2CC1C(=O)NCCc1cc(OC)c(OC)c(OC)c1 (stereo not given) ?
TDP1 block: inactive; DT40 TDP1 CPT: inactive; TGFb inhibitor: inactive; HepG2 viability: inactive; DT40 TDP1 no CPT: inactive

What do the screens show for `COc1cccc(C#Cc2ccc3c(c2)O[C@@H](CN(C)C(=O)c2ccccn2)[C@@H](C)CN([C@H](C)CO)S3(=O)=O)c1`?
DT40 TDP1 CPT: inconclusive; TGFb inhibitor: inactive; HepG2 viability: inactive; DT40 TDP1 no CPT: inconclusive; IL-1B inflam inh: inactive

What do the screens show for `COc1ccc(S(=O)(=O)N(Cc2ccccc2)Cc2nc(-c3ccccc3)no2)cc1`?
TDP1 block: inactive; DT40 TDP1 CPT: 15µM; TGFb inhibitor: inactive; HepG2 viability: inactive; DT40 TDP1 no CPT: 18µM; IL-1B inflam inh: inactive

Bioassay records deposited in PubChem by National Center for Advancing Translational Sciences (NCATS).
